The text below walks through data of PubChem BioAssay AID624381 (The Scripps Research Institute Molecular Screening Center, 2012).

The whole screen tested about 2,300 compounds, of which about 430 (19%) were called active. A selection follows. Unmarked numbers belong to inactive results.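 How the source made its calls: active means mean activation across triplicates above the hit threshold derived in the original primary screen (cut at about 15% in these data); inactive means the rest.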

The target in this assay is 5-hydroxytryptamine receptor 2A (Mus musculus) (UniProt P35363). As to the kind of experiment: mouse HTR2A agonists, beta-arrestin recruitment, confirmation, cell-based, luminescence, CHO-K1 PathHunter, triplicate (AID 624381). The following applies: at 7.6 µM, hits give high values, DMSO 0%, 30 µM serotonin 100%. A general note: Arrestin recruitment assays detect the binding of arrestin to an activated receptor.
5-hydroxytryptamine receptor 2A (Mus musculus), sequence (P35363 whole entry, looked up): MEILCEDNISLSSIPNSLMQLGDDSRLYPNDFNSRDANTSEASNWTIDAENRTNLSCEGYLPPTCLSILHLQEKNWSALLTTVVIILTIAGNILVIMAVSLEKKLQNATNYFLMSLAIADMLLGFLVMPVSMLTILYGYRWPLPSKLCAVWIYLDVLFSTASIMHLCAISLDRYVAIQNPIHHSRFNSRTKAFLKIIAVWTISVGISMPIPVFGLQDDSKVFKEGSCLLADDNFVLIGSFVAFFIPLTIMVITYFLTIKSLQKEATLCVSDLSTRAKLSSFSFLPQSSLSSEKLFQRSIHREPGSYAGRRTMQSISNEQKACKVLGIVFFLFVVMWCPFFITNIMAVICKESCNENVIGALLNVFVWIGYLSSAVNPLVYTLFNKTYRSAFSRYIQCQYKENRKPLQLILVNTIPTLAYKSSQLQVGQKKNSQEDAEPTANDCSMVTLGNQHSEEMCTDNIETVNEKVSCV
With `Cc1ccc(NC(=O)CCOc2ccccc2)cc1S(=O)(=O)Nc1ccccc1Cl`, the activation is 3.02%.
Under `COC(=O)c1ccc(CSc2nnc(NC(C)C)s2)cc1` stands -5.43%; under `CCCCC(CC)CNC(=O)CCCCn1c(=O)[nH]c2ccsc2c1=O` (stereo not drawn), -3.5%.
Under `CCCCn1c(N)c(N(CC(C)C)C(=O)CSc2ccc([N+](=O)[O-])cc2)c(=O)[nH]c1=O` stands 0.81%; under `Cc1ccc2c(c1)NCC(C(=O)NC1CCC(C)CC1)O2` (stereo not drawn), -3.96%.
`COc1ccc(NS(=O)(=O)c2cc(C(=O)Nc3ccccc3C(=O)O)ccc2C)cc1`: the activation is 5.94%.
To `O=C1CC(c2cccc(Cl)c2)CC(O)=C1C=Nc1ccccc1` (stereo not drawn) belongs -4.5%.
Under `CC(Nc1ccccc1)c1cccnc1` (stereo not drawn) stands -3.04%; under `C=C1C(=O)OC2C1CCC(C)=CCCC1(C)OC21` (stereo not drawn), -6.24%.
Under `CC(C)c1cc(C(=O)O)on1` stands 13.4%; under `O=C(OCC(=O)N1CCOCC1)c1ccc2ccccc2c1`, -4.74%; under `CCOC(=O)[C@]12CCCC=C1N(Cc1ccc3c(c1)OCO3)C(=O)[C@H](CC(=O)NCc1cccs1)C2`, -3.55%.
With `COc1cccc(NC(=O)CSc2nnc(-c3cccnc3)o2)c1`, the activation is -0.15%.
Consider `CNCC(O)c1ccc(O)c(O)c1` (stereo not drawn), for which the activation was 136% (active).
Under `N#CCSc1nn(-c2ccc(F)cc2)c(=S)s1` stands -4.94%.
With `CCOCCCNC(=O)Cc1cc(=O)[nH]c(=O)[nH]1`, the activation was -1.89%.
For the compound `Nc1c(N(Cc2ccco2)C(=O)c2cccc(F)c2)c(=O)[nH]c(=O)n1Cc1ccccc1`, the activation is -0.68%.
To `Cc1oc2cc(Br)c(O)c(Br)c2c1C(=O)c1ccccc1` belongs -2.71%; to `COc1ccc(C(C)=O)cc1COC(=O)Cn1cnc2ccccc2c1=O`, 2.93%.
Under `O=C(O)c1ccc(S(=O)(=O)N2CCC(Cc3ccccc3)CC2)cc1` stands -0.19%.
In the case of `O=C(Nc1cccc2cccnc12)c1ccc2sc([C@H]3C[C@H](O)[C@@H](CO)O3)nc2c1`, the activation is 4.32%.
Consider `COc1ccc2[nH]cc(CCN3C(=O)c4ccc(C(=O)O)cc4C3=O)c2c1`, for which the activation was -1.14%.
To `Cc1cccc(CN2CCN(C3CN(Cc4ccccc4)S(=O)(=O)C3)CC2)c1` (stereo not drawn) belongs 8.09%.
In the case of `CC(C)Oc1ccccc1C(=O)NC(CO)C(=O)O` (stereo not drawn), the activation is 0.21%.
To `CCOC(=O)/C=c1\s/c(=C\c2ccccc2OC)c(=O)n1CC(=O)N1CCOCC1` belongs -3.42%.
Under `CO/N=C/CC(=O)c1ccc(OC)cc1` stands -1.94%; under `O=C(Nc1cc(=O)[nH]c2ncnn12)c1ccccc1Cl`, -5.17%; under `O=C(c1ccncc1)N1CCN(c2ccc3ccccc3n2)CC1`, 17.1% (active).
Turning to `C/C(=N\NC(=S)NC1CCCCC1)c1ccc(C)o1`, the activation was 29.7% (active).
Regarding `CCOC(=O)c1ccc(NC(=O)Cn2cnc3cc(C)c(C)cc32)cc1`, the activation is -2.29%.
With `O=C(NCc1ccco1)c1cccn2c(=O)c3c4c(sc3nc12)CCCC4`, the activation is -1.08%.
To `CC1(Cc2cccc(C#N)c2)C(=O)Nc2ccc(-c3cccc(C(F)(F)F)c3)cc21` (stereo not drawn) belongs -0.38%; to `COC(=O)[C@]12CCCCC=C1N(CCC1=CCCCC1)C(=O)[C@H](CC(=O)NCC1CCCCC1)C2`, -5.33%.
Take `NNc1cccc(C=Cc2ccccc2)cc1=O`: the activation is 1.74%.
As for `COc1ccc(/C=N/Nc2ccccc2C(=O)O)cc1`, the activation is 4.6%.
Under `CCCN(CCc1ccccc1)C1CCc2c(O)cccc2C1` (stereo not drawn) stands 164% (active); under `O=C(CNCc1cccs1)Nc1cc(S(=O)(=O)N2CCCC2)ccc1Cl`, 50.6% (active).
To `CS(=O)(=O)c1ccc2nc(NC(=O)C3CCCCC3)sc2c1` belongs -0.86%; to `O=S(=O)(c1ccc(OCC(O)CN2CCN(c3ccccc3Cl)CC2)cc1)N1CCOCC1` (stereo not drawn), 41.2% (active); to `CCCC(=O)N=c1sc2cccc(F)c2n1C`, -2.76%.
To `OCC1(Cc2ccccc2)CCN(Cc2cc3ccccc3o2)CC1` belongs 81.8% (active).
For `COC(=O)c1cc(N2CCNCC2)nc2ccccc12`, the activation was 2.65%.
As for `COc1cccc(OC)c1OCCN1CCN(C(=O)c2ccco2)CC1`, the activation is 78.4% (active).
Under `COC(=O)[C@@]1(Cc2ccc(F)cc2)[C@H]2c3cc(C(=O)N(C)C)n(CCc4c[nH]c5ccc(OC)cc45)c3C[C@H]2CN1C(=O)c1ccccc1` stands 10.9%; under `O=C(COC(=O)c1cc(S(=O)(=O)N2CCOCC2)ccc1F)NC1CC1`, -1.03%.
Under `COC(=O)CC(=O)N1CCN(c2ccc(Cl)c(Cl)c2)CC1` stands 13.8%.
Under `COc1ccccc1CN1CCN(Cc2cc(OC)c(OC)cc2OC)CC1` stands 8.39%; under `COc1ccc(-c2nc3cc([N+](=O)[O-])ccc3o2)cc1OC`, -2.5%.
With `COc1ccc(/C(=N\O)c2nccc3cc(OC)c(OC)cc23)cc1OC`, the activation was -3.02%.
To `Cc1c(C(=O)NCC2CC2)sc(=O)n1Cc1cccc(F)c1` belongs -3.87%; to `N#Cc1c(NC(=O)CCCl)sc2c1CCCCC2`, 0.58%; to `FC(F)(F)COc1nc(N2CCCCC2)nc(N2CCNCC2)n1`, 8.3%.
As to `Cc1ccc(NC(=O)CSc2nnc(COc3ccccc3C)o2)cc1`, the activation was -4.47%.
To `CCn1c(SCC(=O)N2CCCC2=O)nc2ccccc21` belongs -2.49%; to `Oc1ccc(CN2CCN(c3ncccn3)CC2)cc1`, 101% (active); to `COCCN(Cc1cc2cc3c(cc2nc1Cl)OCO3)C(=O)c1cccc(C)c1`, 3.25%.
Turning to `COc1ccc(N2CC(C(=O)NCCN3C(=O)S/C(=C\c4cccnc4)C3=O)CC2=O)c(OC)c1` (stereo not drawn), the activation is -1.44%.
Regarding `COc1ccc(CNC(=O)c2ccc(NS(=O)(=O)c3ccc4[nH]c(=O)[nH]c4c3)cc2)cc1OC`, the activation is -3.98%.
